# Experimental data as given in PubChem BioAssay AID463173 (ICCB-Longwood Screening Facility, Harvard Medical School, 2010).
# In all, about 52,000 compounds went through this assay and about 1,700 (3.3%) were called active. Shown is part of a subset that was picked to be rich in actives. Values without a mark were called inactive. No stated cut-off is given here; in the data, active means survival mostly below about 52% (no sharp cut-off); inactive means mostly above about 56%.
# System: Wild type
# Assay: S. aureus survival, RN4220 and DeltatarO strains – OD600, teichoic acid synthesis inhibitors, primary screen (AID 463173)
# Details: S. aureus RN4220 wild type/DeltatarO growth, OD600, 18 h, hits give low values, screened at 18.75 µg/mL (by protocol)
row,SMILES,survival
1,COc1ccc(NC(=O)CN2C(=O)CC(c3ccc(C)c(C)c3)=Nc3ccccc32)cc1OC,76%
2,CCOc1ccc(-c2nnc(Nc3ccc(S(N)(=O)=O)cc3)c3ccccc23)cc1,88%
3,O=C(CSc1nc(-c2ccccc2)cc(=O)[nH]1)c1ccccc1,119%
4,Cc1ccc(NC(=O)N(Cc2c[nH]c3ccccc23)C2CCCCCC2)cc1C,54%
5,CCCCn1nc(NC(=O)c2cccc(Cl)c2)c2cc3ccccc3nc21,86%
6,CCCSCCCNC(=O)c1ccc2c(c1)sc1nc(-c3ccc(OCC)cc3)cn12,85%
7,CCOc1ccc(NC(=O)CCSc2nc(-c3ccc4c(c3)OCO4)cc(C(F)(F)F)n2)cc1,72%
8,Cc1ccccc1C(=O)Nc1ccc(C(=O)OCc2cc(=O)n3nc(C(C)C)sc3n2)cc1,65%
9,CCC(Sc1nc2ccncc2[nH]1)C(=O)Nc1cc(Cl)ccc1C (stereo not given),126%
10,Cc1cn2c(=O)cc(COC(=O)c3cccc(NC(=O)C(C)Oc4ccccc4)c3)nc2s1 (stereo not given),69%
11,CN(C)c1ccc(Nc2ncnc3sc4c(c23)CCCC4)cc1,124%
12,CSc1nc2sc3c(c2c(=O)n1-c1ccccc1C)CCCC3,99%
13,Cc1nc2ccccc2c(=O)n1/N=C1\C(=O)N(C)c2ccccc21,108%
14,CCCCCNC(=O)c1ccc2c(c1)nc(C)n2-c1cccc(C)c1,-2% (active)
15,COc1ccc(NC(=O)C2=C(C)C(=O)OC23CCN(C(C)C)CC3)cc1Cl,77%
16,CC(C(=O)Nc1ccc(OC(F)(F)F)cc1)N1Cc2ccccc2C1=O (stereo not given),-3% (active)
17,Cc1[nH]c2ccc(Cl)cc2c(=O)c1CN1CCN(C)CC1,109%
18,COc1ccc(-c2oc3ncn4nc(-c5cccc(C)c5)nc4c3c2-c2ccc(OC)cc2)cc1,68%
19,O=C(CS(=O)(=O)c1cccc2nsnc12)N1CCN(c2ccccc2F)CC1,94%
20,CCc1ccc(C(=O)CC2(O)C(=O)N(C(C)C)c3ccccc32)cc1 (stereo not given),111%
21,COc1cccc(NC(=O)Cn2nc(N3CCN(c4ccccc4)CC3)ccc2=O)c1,85%
22,Cc1ccc(CCNC(=O)c2ccc(CS(=O)(=O)Cc3ccccc3F)o2)cc1,71%
23,O=C(Nc1ccc(OC(F)(F)F)cc1)c1cc(-c2ccc(Cl)cc2)on1,105%
24,CC(C)NC(=O)CSc1cn(CC(=O)N2CCCCCC2)c2ccccc12,95%

row,SMILES,survival
1,COc1ccc(-c2c3c(=O)n(C)c(=O)n(C)c3c3c(C)nc4ccccc4n23)cc1,74%
2,COc1cccc(-c2cc(C(=O)N3CCN(c4ccccc4OC)CC3)no2)c1,-9% (active)
3,CCS(=O)(=O)N1CC(=O)N(c2ccccc2C)C(C)(C(=O)NC2CCCCC2)C1 (stereo not given),82%
4,CCOC(=O)c1noc2ncn(CC(=O)Nc3ccccc3OC)c(=O)c12,133%
5,COc1ccc(-c2noc(COc3cc(C)c(Br)c(C)c3)n2)cc1OC,80%
6,CSc1ccc(CCNC(=O)CCc2c(C)nc3cc(-c4ccccc4)nn3c2C)cc1,86%
7,COc1cc2c(cc1OC)n(CC(=O)c1ccc(C)cc1C)c(=O)n1nc(CCn3nc(C)cc3C)nc21,74%
8,O=C1c2[nH]nc(-c3ccccc3O)c2C(c2ccc(Cl)cc2)N1Cc1ccco1 (stereo not given),-1% (active)
9,CCC(=O)Nc1ccc(-c2nc3ccc(NC(=O)CC)cc3[nH]2)cc1,113%
10,CCN(CC)C(=O)C1CCN(Cc2ccccc2F)CC1,107%
11,O=C(NCCc1ccc(Cl)cc1)c1ccc2nc(CCc3ccccc3)oc2c1,59%
12,COc1cc(NC(=O)C2CCN(S(=O)(=O)c3c(C)noc3/C=C/c3ccccc3F)CC2)cc(OC)c1OC,64%
13,CCOC(=O)c1cc(-c2ccccc2)n(-c2cccc(C(=O)Nc3cc(OC)cc(OC)c3)c2)c1C,88%
14,Cc1nn(-c2ccccc2)c2sc(C(=O)Nc3cccc(Br)c3)cc12,36%
15,Cc1ccc(C(=O)CC2(O)C(=O)N(CCc3ccccc3)c3ccc(Cl)cc32)cc1 (stereo not given),3% (active)
16,CN(C)c1ccc(/C=C/c2nc(-c3ccccc3O)n(-c3ccccc3)n2)cc1,46%
17,Cc1ccc(C)c(N(CC(=O)Nc2ccccc2)S(C)(=O)=O)c1,99%
18,COc1nc(-c2ccccc2)ccc1-c1noc(-c2ccccc2Br)n1,-2% (active)
19,Cc1cc2nnc(SCc3ccc(F)cc3)n2c2ccccc12,-2% (active)
20,CCC(C)NC(=O)c1cc2cc(S(=O)(=O)N3CCCCC3)ccc2n1C (stereo not given),14% (active)
21,Cc1oc(-c2ccc(Cl)cc2)nc1CN1CCCC(C(=O)NCCc2ccc(Cl)cc2)C1 (stereo not given),86%
22,CCS(=O)(=O)N1CC(=O)N(c2cc(C)ccc2C)C(C)(C(=O)NC2CCCCC2)C1 (stereo not given),59%
23,Cc1ccc(CNC(=O)C(CC(C)C)N2Cc3ccccc3C2=O)cc1 (stereo not given),136%
24,CC(=O)Nc1ccc(Nc2c3c(c(C#N)c4nc5ccccc5n24)CCC3)cc1,100%

row,SMILES,survival
1,COc1ccc(-c2noc(CSc3nnc(Cc4ccccc4)n3-c3cccc(C)c3)n2)cc1,67%
2,COc1ccc(-c2cc(C(=O)Oc3ccc(Br)cc3)c3ccccc3n2)cc1,63%
3,Cc1cccn2c(=O)c(C(=O)NCCc3ccc(Cl)cc3)cnc12,77%
4,COc1ccc(C(=O)CC2(O)C(=O)N(Cc3ccccc3)c3ccc(Br)cc32)cc1 (stereo not given),57%
5,Cc1ccc(CCNC(c2ccc(F)cc2)c2nnc(-c3ccccc3Cl)o2)cc1 (stereo not given),0% (active)
6,COc1ccccc1NC(=O)C1=C(C)Nc2c(C(=O)Nc3cccc(C)c3)cnn2C1c1ccccc1C (stereo not given),69%
7,CCCc1nc(C(C#N)c2ccc(F)cc2)c2nnn(Cc3ccccc3)c2n1 (stereo not given),109%
8,CCn1c2ccccc2c2cc(CN3CCN(Cc4ccc(OC)c(OC)c4)CC3)ccc21,14% (active)
9,CCn1c(CCNC(=O)C2CCCO2)nnc1SC (stereo not given),94%
10,CCOc1ccc(C(=O)Nc2ccccc2C(=O)OCc2cc(=O)n3nc(C4CC4)sc3n2)cc1,78%
11,O=Nc1c(O)n2c3c(cccc13)CCC2,124%
12,O=c1cccc2n1CC1CC(C2)N(c2nc(N3CCCCC3)nc(N3CCCCC3)n2)C1 (stereo not given),104%
13,O=C(NCCc1nc2ccccc2n1CCCOc1ccc(Cl)cc1)C1CCCCC1,10% (active)
14,Cc1nc2nc(SCC(=O)Nc3ccccc3Cl)nn2c(C)c1Cc1ccccc1,-3% (active)
15,CCc1ccc(NC(=O)C2CCN(S(=O)(=O)c3cccc(-c4noc(C)n4)c3)CC2)cc1,90%
16,COC(=O)c1cccnc1-n1c(=O)c2cccnc2n(CC(=O)Nc2ccccc2F)c1=O,84%
17,CCC(C)c1ccc(OCC(=O)Nc2ccc(-c3nc4ncccc4o3)cc2)cc1 (stereo not given),60%
18,CCc1ccc2oc(C(=O)NCCc3ccc(OC)c(OC)c3)cc(=O)c2c1,83%
19,C=CCN1C(=O)C(C)(C)N(C(C)=O)c2ccccc21,121%
20,CC(C(=O)N1CCCCC1)N1CCC(N2CCCCC2)CC1 (stereo not given),93%
21,Cc1ccc(C)c(N2CCN(C(=O)c3cc(C)nc4c3c(C)nn4-c3ccccc3)CC2)c1,134%
22,Cc1cc(C)c(S(=O)(=O)NCC(c2ccco2)N2CCN(c3ccccc3)CC2)c(C)c1 (stereo not given),85%
23,O=c1c(NCc2ccccc2Cl)nccn1-c1ccccc1,-1% (active)
24,Cc1ccc(NC(=O)CN2CCCN(Cc3ccccc3Cl)S2(=O)=O)c(C)c1,-1% (active)

row,SMILES,survival
1,Cc1ccc(Cn2c(CO)cnc2SCC(=O)NCc2ccccc2Cl)cc1,80%
2,CCOC(=O)c1cnc2ccc(OCC)cc2c1NCCN(C)C,103%
3,CCCCCn1c(=O)[nH]c2cc(C(=O)NCc3ccccc3)ccc2c1=O,83%
4,O=C(NCCc1ccc(Cl)cc1)c1nc(-c2cccc(F)c2)n2c1CCCCC2,140%
5,COc1ccc(-c2oc3ncn4nc(COc5cccc(C)c5C)nc4c3c2-c2ccc(OC)cc2)cc1,77%
6,CCOC(=O)c1cnc2c(C)c(C)ccc2c1NCCCCCO,110%
7,COc1cccc(Nc2sc(C(=O)c3ccc(F)cc3)c(N)c2C(=O)NCc2ccc(C)cc2)c1,63%
8,Fc1ccc([C@@H]2Nc3ccccc3[C@@H]3C=CC[C@@H]32)cc1,88%
9,O=C(CSc1n[nH]c(-c2ccc(F)cc2)n1)N1CCN(c2ccc(F)cc2)CC1,-6% (active)
10,O=C(NCc1ccccc1)C(=O)NCC(c1cccnc1)N1CCN(c2ccccc2)CC1 (stereo not given),82%
11,COc1ccccc1Cn1cc(C(=O)c2ccccc2)c(=O)c2cc(OC)c(OC)cc21,10% (active)
12,COc1ccccc1CNC(=O)c1c[nH]c2ccc(S(=O)(=O)Nc3cc(C)cc(C)c3)cc2c1=O,67%
13,CC1=C(C(=O)OCC2CCCCC2)C(c2ccc(Cl)cc2Cl)CC(=O)N1 (stereo not given),82%
14,CCOc1ccc(NC(=O)NCCc2c(C)nn(C)c2C)cc1,60%
15,Nn1cnnc1SCC(=O)N(C1CCCCC1)C1CCCCC1,107%
16,CCOC(=O)c1ccccc1NC(=O)COc1ccccc1-c1nnc(-c2ccccc2)o1,22%
17,CCC1CN(S(=O)(=O)c2cc(-c3cc(C)no3)ccc2OC)c2cc(C)ccc2O1 (stereo not given),120%
18,O=C(Nc1ccc(N2C(=O)C=CC2=O)cc1Cl)c1ccco1,105%
19,Fc1ccc(NCc2nnc3n2CCCCC3)cc1Cl,66%
20,COc1cc(C2Nc3ccccc3-c3cc(C)nn32)ccc1O (stereo not given),139%
21,O=C(Nc1nnc(S(=O)(=O)N2CCc3ccccc32)s1)c1ccccc1Cl,23%
22,COc1ccc(-c2nc3ccccc3n3c(-c4cccc(C)c4)c4c(=O)n(C)c(=O)n(C)c4c23)cc1OC,77%
23,CCOC(=O)c1ccc(NC(=O)CC2C(=O)N(c3ccccc3)C(=O)N2Cc2ccc(C)cc2)cc1 (stereo not given),58%
